# This is a sample that favours compounds with a hit; in the whole collection about 0.74% have one here.
# LYPLA2 counter: counter-screen for PME1 inhibitors: inhibitors of human LYPLA2; actives 0.38% (n = 320,000); AID 2177; inhibition, % at 5.9 µM; recombinant LYPLA2, FP-Rh probe fluorescence polarization; O95372;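 active = inhibition above the screen-wide mean plus 3 SD, limit set per campaign, cut at about 26% in these data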;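 note: 0% = LYPLA2 with DMSO and 100% = wells lacking LYPLA2 enzyme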
# Target sequence (O95372 whole entry, looked up): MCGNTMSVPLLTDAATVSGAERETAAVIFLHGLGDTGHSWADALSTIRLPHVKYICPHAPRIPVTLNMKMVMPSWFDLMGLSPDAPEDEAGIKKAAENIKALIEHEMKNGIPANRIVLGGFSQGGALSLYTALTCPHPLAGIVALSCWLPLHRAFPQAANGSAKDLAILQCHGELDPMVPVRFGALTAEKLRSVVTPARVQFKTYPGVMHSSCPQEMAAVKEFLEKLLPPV
# p97 inhibitor: inhibitors of human p97 ATPase; P55072; recombinant p97 ATPase, Kinase-Glo ATP luminescence, 3 h; inhibition, % at 8 µM; actives 0.42% (n = 220,000); AID 1481; in the data active = inhibition above about 15%;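 note: 0% = DMSO vehicle and 100% = wells lacking enzyme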
# LYPLA1 inh: counter-screen for PME1 inhibitors: inhibitors of human LYPLA1; O75608; recombinant LYPLA1, FP-Rh probe fluorescence polarization; inhibition, % at 5.9 µM; actives 0.16% (n = 320,000);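 active = inhibition above the mean of all tested compounds plus 3 SD, set per campaign, cut at about 14% in these data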;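 note: inhibitors block serine hydrolase probe labeling of LYPLA1 so polarization falls; 0% = enzyme with DMSO and 100% = wells lacking LYPLA1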
# Target sequence (O75608 whole entry, looked up): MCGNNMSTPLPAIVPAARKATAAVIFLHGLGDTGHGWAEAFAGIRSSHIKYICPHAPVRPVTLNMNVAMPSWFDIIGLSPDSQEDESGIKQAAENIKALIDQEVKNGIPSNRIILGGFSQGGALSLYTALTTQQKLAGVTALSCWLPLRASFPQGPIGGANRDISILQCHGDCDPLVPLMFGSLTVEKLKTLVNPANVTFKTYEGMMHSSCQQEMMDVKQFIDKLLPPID
# DTT redox prof: compounds producing H2O2 with reducing agent – biochemical, NIH compound library profiling, artefact control for MLSCN library redox annotation, primary screen. DTT-dependent redox cycling H2O2, phenol red/HRP absorbance; 100% = 100 µM peroxide control, 0% = buffer. activation, % at 10 µM. actives 0.03% (n = 200,000);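 active = activation of at least 50% relative to the plate's high and low controls in the primary single-dose screen; inactive = activation below 50%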;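 note: compound incubated with DTT at 0.8 mM final as the reducing agent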
# Active calls of the source: *; . = not tested or not shown.
SMILES,LYPLA2 counter,p97 inhibitor,LYPLA1 inh,DTT redox prof
Nc1cc(=O)[nH]c(SCC(=O)Nc2cc(Cl)cc(Cl)c2)n1,-5,-7,-1,1
O=C(/C=C/c1cc[n+](CC(=O)c2ccc3cccc4c3c2CC4)cc1)c1ccc2cccc3c2c1CC3,83*,46*,78*,.
COCCN(C(=O)CCC(=O)Nc1ccccn1)C(C(=O)NC(C)C)c1ccc(C)cc1 (centres undefined),-7,.,0,.
O=C(O)c1cc(O)c2c(c1)[C@H]([C@H]1c3cc(C(=O)O)cc(O)c3C(=O)c3c(O[C@@H]4O[C@H](CO)[C@@H](O)[C@H](O)[C@H]4O)cccc31)c1cccc(OC3O[C@H](CO)[C@@H](O)[C@H](O)[C@H]3O)c1C2=O (some centres undefined),75*,.,10,.
Cc1cc(NC(=O)C(C)SCC(=O)N(C)CC(=O)Nc2ccc(F)cc2)no1 (centres undefined),-1,.,-1,.
C/C(=N\N=C(N)N)c1ccc(C)c(C)c1,-3,7,0,.
O=C(CSc1nc2ccccc2s1)N1CCOCC1,1,3,-1,-3
COc1ccccc1N(/N=C1\Sc2ccccc2C1=O)C(C)=O,-3,15*,0,.
Cc1cc(-c2cccs2)c(C#N)c(=S)[nH]1,-5,2,-2,.
COc1ccc(-c2ccc(C(c3c(C)[nH][nH]c3=O)c3c(C)[nH][nH]c3=O)o2)c([N+](=O)[O-])c1,.,15*,.,-2
CC(Oc1ccc2ccc(=O)oc2c1)C(=O)NCCN1CCOCC1 (centres undefined),6,.,4,.
CCCCNc1c([N+](=O)[O-])ncn1C,3,4,-3,.
NC(=O)c1ccc(N2CCN(c3ccc(O)cc3)CC2)c([N+](=O)[O-])c1,32*,3,9,-1
COc1ccc(-c2nnn(CC(=O)NCCc3ccc(OC)c(OC)c3)n2)cc1,6,1,3,0
Cc1[nH]c2ccccc2c1/C=C(\C#N)C(=O)NC1CC1,-6,.,-4,.
COc1cc2c(cc1NC(=O)COC(=O)/C=C/c1ccc([N+](=O)[O-])cc1)oc1ccccc12,-8,15*,-3,.
CCOc1ccc(-c2noc(CCC(=O)NCC3CCCO3)n2)cc1OC (centres undefined),10,.,3,.
O=C(CSc1nnc(-c2ccco2)o1)N1CCOCC1,2,3,2,2
CCOC(=O)/C(=C\C=C\N1CCOCC1)C(C)=O,2,-1,-4,0
N#Cc1c(NC(=O)CSc2ncnc3sccc23)oc(-c2ccco2)c1-c1ccco1,-12,15*,-9,0
Oc1cc2c(cc1O)C1c3ccc(O)c(O)c3OCC1(O)C2 (centres undefined),3,15*,1,1
CCOC(=O)N1CCN(C(=O)c2ccc3nc(SCc4ccc(F)cc4)n(C)c3c2)CC1,28*,7,-28,1
O=[N+]([O-])c1ccc(N2CCN(C(=S)NCc3ccc(Cl)cc3)CC2)cc1,28*,3,-3,-1
Nc1nc2c(s1)CCc1c-2cnn1-c1ccccc1,-11,16*,-6,-1
CC(C)n1c(Oc2ccc(F)cc2)nc2c1c(=O)n(C)c(=O)n2C,3,0,-1,0
SMILES,LYPLA2 counter,p97 inhibitor,LYPLA1 inh,DTT redox prof
CCOc1ccc2c(c1)sc(N)[n+]2Cc1cc(C)cc2cccnc12,35*,-4,0,0
CCOc1ncccc1C(=O)N1CCN(c2cc(Cl)ccc2C)CC1,28*,-1,-1,-1
COc1ccc(Br)cc1/C=N/Nc1cccc(C(=O)O)c1,5,7,4,1
O=C(O)c1ccc(COc2ccccc2Cl)cc1,3,5,-1,2
O=C(COc1ccccc1)N1CCN(c2ccc([N+](=O)[O-])c(N3CCCCC3)c2)CC1,5,2,12,-4
CCN(c1ccc(OC)cc1)S(=O)(=O)c1nnc(NC(=O)COc2ccccc2)s1,17,.,1,.
Cc1cc(C)nc(/N=C(\N)Nc2ccc(OCc3ccccc3)cc2)n1,30*,10,6,-1
CCn1c(=O)cc(OCC(=O)N2CCCC2)c2ccccc21,1,-8,3,-1
O=C(O[C@@H]1Cc2c(O)cc(O)cc2O[C@@H]1c1cc(O)c(O)c(O)c1)c1cc(O)c(O)c(O)c1,.,42*,.,.
C=CCNc1nc(Nc2ccc([N+](=O)[O-])cc2)nc(OCC)n1,0,-1,0,1
CCN(CC)S(=O)(=O)c1cccc(-c2nnc(SCC(=O)c3cc(C)n(C)c3C)o2)c1,-4,3,0,-1
O=C(NNC(=S)NC(=O)c1ccccc1[N+](=O)[O-])c1ccccc1[N+](=O)[O-],1,2,3,0
Cc1ccc(S(=O)(=O)C(C#N)c2nc3ccccc3nc2N2CCCC2)cc1 (centres undefined),12,20*,1,4
NC(=O)CC[C@@H]1NC(=O)[C@H](CO)NC(=O)c2cc([N+](=O)[O-])cc(I)c2NCCC[C@@H](C(N)=O)NC(=O)[C@H](Cc2ccc(O)cc2)NC1=O,-4,18*,-8,1
CC(C)C[C@@H]1NC(=O)[C@H](Cc2ccc(O)cc2)NC(=O)c2cc([N+](=O)[O-])cc(I)c2NCCC[C@@H](C(N)=O)NC1=O,-32,16*,-23,0
O=C(O)c1cc(O)c2c(c1)[C@@H]([C@H]1c3cc(C(=O)O)cc(O)c3C(=O)c3c(O[C@@H]4O[C@H](CO)[C@@H](O)[C@H](O)[C@H]4O)cccc31)c1cccc(OC3O[C@H](CO)[C@@H](O)[C@H](O)[C@H]3O)c1C2=O (some centres undefined),90*,.,28*,.
CCCCNc1nc(N)ncc1[N+](=O)[O-],7,15*,0,.
Cc1c(Cl)cccc1NS(=O)(=O)c1ccc2c(c1)C1C=CCC1C(c1ccc(C(=O)O)cc1)N2 (centres undefined),-7,36*,-8,0
CCOC(=O)[C@H]1[C@H]2COc3ccc(Cl)cc3[C@@H]2N2C(=O)CN(CC3CCCO3)C(=O)[C@@]12C (some centres undefined),5,.,0,.
CN1CCN(C(=O)c2ccc(CSc3nc4ccncc4n3Cc3ccc(F)cc3)cc2)CC1,4,16*,2,0
CN(C)c1nc(F)c(F)c(S(=O)(=O)c2ccccc2)c1F,6,.,1,.
COc1ccccc1C(=O)Nc1cc(Cl)ccc1O,1,15*,0,-3
CN(C(=O)c1ccc(NC(=O)Cc2ccc(NC(=O)C3CCN(C(=O)C4CC4)CC3)cc2)cc1)C1CC1,5,.,4,.
CCOC(=O)NC(=O)/C(C#N)=C\Nc1ccc(Cl)cc1Cl,-2,-1,-1,-1
CC(=O)Nc1ccc(S(=O)(=O)NCc2ccc3c(c2)cc(C)n3C)cc1,3,17*,13,-1
Oc1ccc(Nc2nc(-c3ccc(O)cc3)cs2)cc1,-2,15*,-4,1
